# In PubChem BioAssay (EPA / NIEHS):
# Records with an inconclusive call do not appear. Activity calls are given as the source filed them. How the source made its calls: active means hit-call score of the fitted dose curve at least 0.9, where 1 is the maximum; inconclusive means response in the unintended direction; inactive means score below 0.9.
# Tests used:
# [1] = target: human Peroxisome Proliferator-activated Receptor alpha (PPARa), PPARA (gene 5465) (UniProt Q07869); assay: ATG_PPARa_TRANS: Attagene TRANS-FACTORIAL HepG2 Assay for human Peroxisome Proliferator-activated Receptor alpha (PPARa) (AID 2283001);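 on AC50: potency for gain of reporter signal over DMSO so agonist or activator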
# Chain of human Peroxisome Proliferator-activated Receptor alpha (PPARa), PPARA (gene 5465) (Q07869 whole entry, looked up, the tested form may be a part): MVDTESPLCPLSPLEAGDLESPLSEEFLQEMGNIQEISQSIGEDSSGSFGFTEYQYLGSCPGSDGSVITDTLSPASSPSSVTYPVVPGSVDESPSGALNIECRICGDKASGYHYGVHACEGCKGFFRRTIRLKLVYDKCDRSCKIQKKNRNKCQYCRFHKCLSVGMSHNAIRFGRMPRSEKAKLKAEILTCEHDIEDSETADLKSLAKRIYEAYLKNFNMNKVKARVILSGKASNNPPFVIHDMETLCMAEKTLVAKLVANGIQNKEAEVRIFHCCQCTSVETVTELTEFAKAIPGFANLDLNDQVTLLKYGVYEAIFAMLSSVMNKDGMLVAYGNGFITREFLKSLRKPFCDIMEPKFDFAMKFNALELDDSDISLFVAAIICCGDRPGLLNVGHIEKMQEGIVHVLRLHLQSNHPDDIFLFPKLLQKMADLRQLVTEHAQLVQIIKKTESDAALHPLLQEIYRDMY
# Outline: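 HepG2 cells transiently transfected with multiplexed GAL4-UAS reporter units and chimeric NR-Gal4 constructs were dosed for 24 h. Reporter mRNA was measured by RT-PCR with fluorescent labelling and capillary electrophoresis; gain of signal fitted against DMSO.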
# [2] = target: human Peroxisome Proliferator-activated Receptor delta (PPARd), PPARD (gene 5467) (UniProt Q03181); assay: ATG_PPARd_TRANS: Attagene TRANS-FACTORIAL HepG2 Assay for human Peroxisome Proliferator-activated Receptor delta (PPARd) (AID 2283002)
# Chain of human Peroxisome Proliferator-activated Receptor delta (PPARd), PPARD (gene 5467) (Q03181 whole entry, looked up, the tested form may be a part): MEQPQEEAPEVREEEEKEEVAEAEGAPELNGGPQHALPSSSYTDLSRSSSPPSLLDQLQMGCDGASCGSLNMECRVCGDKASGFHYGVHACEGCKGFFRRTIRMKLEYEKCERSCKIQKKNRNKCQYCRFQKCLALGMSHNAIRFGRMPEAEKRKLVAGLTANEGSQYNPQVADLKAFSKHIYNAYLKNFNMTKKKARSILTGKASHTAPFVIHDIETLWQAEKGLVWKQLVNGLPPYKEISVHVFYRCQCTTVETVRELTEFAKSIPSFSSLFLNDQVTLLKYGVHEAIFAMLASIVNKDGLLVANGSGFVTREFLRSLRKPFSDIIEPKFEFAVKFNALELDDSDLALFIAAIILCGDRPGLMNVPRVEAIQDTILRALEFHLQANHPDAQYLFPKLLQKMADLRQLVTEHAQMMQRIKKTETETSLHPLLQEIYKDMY
# Outline: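 Multiplexed trans-activation format: HepG2 liver cells expressing exogenous NR-Gal4 chimeras and GAL4-UAS reporters were exposed for 24 h. Reporter mRNA was detected by RT-PCR with capillary electrophoresis fluorescence; activity fitted as gain of signal relative to DMSO.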
# [3] = target: Retinoic acid receptor alpha (Homo sapiens) (UniProt P10276); assay: ATG_RARa_TRANS: Attagene TRANS-FACTORIAL HepG2 Assay for human Retinoic Acid Receptor alpha (RARa) (AID 2283005)
# Chain of Retinoic acid receptor alpha (Homo sapiens) (P10276 whole entry, looked up, the tested form may be a part): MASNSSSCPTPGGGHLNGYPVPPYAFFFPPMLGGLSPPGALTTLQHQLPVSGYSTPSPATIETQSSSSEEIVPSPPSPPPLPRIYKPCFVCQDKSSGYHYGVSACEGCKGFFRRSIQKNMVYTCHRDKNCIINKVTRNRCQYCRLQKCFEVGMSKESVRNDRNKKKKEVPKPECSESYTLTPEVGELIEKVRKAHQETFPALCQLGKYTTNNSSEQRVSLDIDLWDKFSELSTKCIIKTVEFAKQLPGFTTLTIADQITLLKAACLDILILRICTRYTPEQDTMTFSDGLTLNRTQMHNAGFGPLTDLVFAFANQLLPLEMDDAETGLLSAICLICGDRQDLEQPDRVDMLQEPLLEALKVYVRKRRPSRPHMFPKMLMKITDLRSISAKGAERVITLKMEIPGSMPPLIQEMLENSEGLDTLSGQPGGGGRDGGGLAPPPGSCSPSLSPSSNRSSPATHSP
# Outline: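 HepG2 cells transiently transfected with multiple reporter units expressing chimeric RARα-GAL4 fusion, with GAL4-UAS-driven reporters. After 24 h compound exposure, reporter mRNA induction quantified by RT-PCR and capillary electrophoresis with fluorescent labeling; gain-of-signal fitted relative to DMSO control.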
# [4] = target: human Retinoic Acid Receptor gamma (RARg), RARG (gene 5916) (UniProt P13631); assay: ATG_RARg_TRANS: Attagene TRANS-FACTORIAL HepG2 Assay for human Retinoic Acid Receptor gamma (RARg) (AID 2283009)
# Chain of human Retinoic Acid Receptor gamma (RARg), RARG (gene 5916) (P13631 whole entry, looked up, the tested form may be a part): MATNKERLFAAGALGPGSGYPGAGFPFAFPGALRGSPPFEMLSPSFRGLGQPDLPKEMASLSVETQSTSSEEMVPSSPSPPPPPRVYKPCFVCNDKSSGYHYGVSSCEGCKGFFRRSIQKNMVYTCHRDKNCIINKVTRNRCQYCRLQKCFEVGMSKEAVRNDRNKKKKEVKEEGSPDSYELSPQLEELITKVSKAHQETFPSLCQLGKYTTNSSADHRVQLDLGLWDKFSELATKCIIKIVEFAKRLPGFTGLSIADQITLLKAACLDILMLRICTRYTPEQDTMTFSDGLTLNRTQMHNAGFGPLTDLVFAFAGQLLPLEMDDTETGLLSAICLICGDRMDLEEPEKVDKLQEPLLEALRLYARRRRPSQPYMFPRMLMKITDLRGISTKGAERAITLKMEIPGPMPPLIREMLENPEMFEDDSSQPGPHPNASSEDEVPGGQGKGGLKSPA
# Outline: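 HepG2 cells transiently transfected with multiplexed reporter units expressing chimeric RARg-GAL4 and GAL4-UAS-driven reporters; 24 h compound exposure. Reporter mRNA quantified by RT-PCR with fluorescent labelling and capillary electrophoresis; gain-of-signal fitted relative to DMSO baseline.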
# [5] = target: Peroxisome proliferator-activated receptor gamma (Homo sapiens) (UniProt P37231); assay: ATG_PPARg_TRANS: Attagene TRANS-FACTORIAL HepG2 Assay for human Peroxisome Proliferator-activated Receptor-gamma (PPARg) (AID 2283007)
# Chain of Peroxisome proliferator-activated receptor gamma (Homo sapiens) (P37231 whole entry, looked up, the tested form may be a part): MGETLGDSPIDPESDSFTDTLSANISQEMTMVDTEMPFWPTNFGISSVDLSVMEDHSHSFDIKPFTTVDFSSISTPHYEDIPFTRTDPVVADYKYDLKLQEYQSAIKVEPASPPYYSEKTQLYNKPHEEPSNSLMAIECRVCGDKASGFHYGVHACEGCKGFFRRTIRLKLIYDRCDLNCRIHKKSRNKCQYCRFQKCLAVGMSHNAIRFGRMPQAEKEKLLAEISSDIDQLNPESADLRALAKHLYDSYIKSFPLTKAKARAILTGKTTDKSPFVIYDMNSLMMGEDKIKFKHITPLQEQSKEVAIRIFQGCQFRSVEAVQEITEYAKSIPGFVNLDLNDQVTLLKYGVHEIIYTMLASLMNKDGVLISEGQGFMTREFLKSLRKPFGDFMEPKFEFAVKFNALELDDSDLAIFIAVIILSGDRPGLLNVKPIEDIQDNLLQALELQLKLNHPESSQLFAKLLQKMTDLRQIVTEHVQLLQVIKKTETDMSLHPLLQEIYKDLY
# Outline: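 HepG2 cells transiently transfected with multiplexed GAL4-UAS reporter units and exogenous chimeric NR-Gal4 proteins; reporter mRNA quantified after 24 h compound exposure by RT-PCR, fluorescent labelling, HpaI digestion and capillary electrophoresis; gain-of-signal fitted versus DMSO baseline.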
# [6] = target: human RAR-related Orphan Receptor beta (RORb), RORB (gene 6096) (UniProt Q92753); assay: ATG_RORb_TRANS: Attagene TRANS-FACTORIAL HepG2 Assay for human RAR-related Orphan Receptor beta (RORb) (AID 2283010)
# Chain of human RAR-related Orphan Receptor beta (RORb), RORB (gene 6096) (Q92753 whole entry, looked up, the tested form may be a part): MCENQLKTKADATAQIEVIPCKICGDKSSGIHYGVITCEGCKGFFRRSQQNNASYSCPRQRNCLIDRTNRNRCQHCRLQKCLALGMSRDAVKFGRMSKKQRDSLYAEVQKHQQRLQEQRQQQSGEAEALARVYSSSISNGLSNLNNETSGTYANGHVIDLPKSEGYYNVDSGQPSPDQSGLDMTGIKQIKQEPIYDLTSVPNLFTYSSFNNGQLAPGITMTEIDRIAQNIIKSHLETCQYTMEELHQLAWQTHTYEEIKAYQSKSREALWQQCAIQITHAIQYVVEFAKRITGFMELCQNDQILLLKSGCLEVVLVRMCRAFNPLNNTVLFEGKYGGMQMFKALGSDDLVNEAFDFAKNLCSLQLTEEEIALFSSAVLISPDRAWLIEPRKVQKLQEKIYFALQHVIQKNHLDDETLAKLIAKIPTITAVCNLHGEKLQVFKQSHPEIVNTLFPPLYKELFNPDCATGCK
# Outline: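 HepG2 cells were transiently transfected with multiplexed GAL4-UAS reporter units expressing chimeric nuclear receptor–GAL4 proteins, then dosed for 24 h. Reporter mRNA was quantified by RT-PCR with fluorescent labelling and capillary electrophoresis; gain of signal was fitted relative to DMSO.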
# [7] = target: human Retinoic Acid Receptor beta (RARb), RARB (gene 5915) (UniProt P10826); assay: ATG_RARb_TRANS: Attagene TRANS-FACTORIAL HepG2 Assay for human Retinoic Acid Receptor beta (AID 2283004)
# Chain of human Retinoic Acid Receptor beta (RARb), RARB (gene 5915) (P10826 whole entry, looked up, the tested form may be a part): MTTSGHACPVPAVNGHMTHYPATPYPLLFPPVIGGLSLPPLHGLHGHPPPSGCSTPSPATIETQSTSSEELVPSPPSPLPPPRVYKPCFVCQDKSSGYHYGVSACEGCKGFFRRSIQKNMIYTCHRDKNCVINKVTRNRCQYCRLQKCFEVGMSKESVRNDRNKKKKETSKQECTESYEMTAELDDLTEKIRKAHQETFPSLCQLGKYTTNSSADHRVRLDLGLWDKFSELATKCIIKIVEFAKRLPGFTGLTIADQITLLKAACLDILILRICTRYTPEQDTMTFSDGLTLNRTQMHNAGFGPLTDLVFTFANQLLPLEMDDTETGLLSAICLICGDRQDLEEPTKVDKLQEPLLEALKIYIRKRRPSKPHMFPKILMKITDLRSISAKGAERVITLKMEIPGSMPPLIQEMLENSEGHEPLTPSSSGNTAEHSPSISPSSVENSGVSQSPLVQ
# Outline: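 HepG2 cells transiently transfected with multiplexed GAL4-UAS reporter units expressing chimeric NR–Gal4 fusions; 24 h compound exposure. Reporter mRNA quantified by RT-PCR, 6-FAM labelling, HpaI digestion and capillary electrophoresis; gain-of-signal fitted against DMSO baseline.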
# [8] = target: Nuclear receptor subfamily 1 group I member 2 (Homo sapiens) (UniProt O75469); assay: ATG_PXR_TRANS: Attagene TRANS-FACTORIAL HepG2 Assay for human Pregnane X Receptor (PXR) (AID 2283008)
# Chain of Nuclear receptor subfamily 1 group I member 2 (Homo sapiens) (O75469 whole entry, looked up, the tested form may be a part): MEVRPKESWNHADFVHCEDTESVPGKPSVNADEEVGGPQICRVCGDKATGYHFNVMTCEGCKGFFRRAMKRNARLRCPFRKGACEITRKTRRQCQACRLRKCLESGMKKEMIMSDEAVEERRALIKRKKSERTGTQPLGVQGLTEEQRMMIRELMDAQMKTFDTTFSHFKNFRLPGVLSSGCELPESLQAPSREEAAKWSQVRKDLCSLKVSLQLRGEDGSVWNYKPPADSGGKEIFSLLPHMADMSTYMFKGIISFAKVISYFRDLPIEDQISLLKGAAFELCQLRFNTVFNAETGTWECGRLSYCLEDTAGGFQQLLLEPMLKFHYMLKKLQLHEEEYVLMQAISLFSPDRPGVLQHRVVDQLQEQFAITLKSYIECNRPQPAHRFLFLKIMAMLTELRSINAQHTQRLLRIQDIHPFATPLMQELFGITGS
# Outline: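 HepG2 cells transiently transfected with GAL4-UAS reporter units and PXR-Gal4 chimera, exposed 24 h. Reporter mRNA quantified by RT-PCR, fluorescent labelling, HpaI digestion and capillary electrophoresis; gain of signal vs DMSO.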
structure (smiles),measurement,setting,value
FC(F)(F)C1(F)C(F)(F)C(F)(F)C(F)(F)C(F)(C(F)(F)F)C1(F)F (configuration not stated),outcome,[1],inactive
same,outcome,[2],inactive
same,outcome,[3],inactive
same,outcome,[4],inactive
O=S(=O)(c1ccc(OCc2ccccc2)cc1)c1ccccc1O,outcome,[1],inactive
same,outcome,[2],inactive
same,AC50,[5],0.66 µM (active)
O=C(Nc1ccc(Cl)c(Cl)c1)c1cc(Cl)cc(Cl)c1O,AC50,[1],4.32 µM (active)
same,outcome,[2],inactive
same,AC50,[5],4.33 µM (active)
same,outcome,[4],inactive
same,outcome,[6],inactive
CCOC(C)=O,outcome,[1],inactive
same,outcome,[2],inactive
same,outcome,[7],inactive
same,outcome,[5],inactive
same,outcome,[8],inactive
same,outcome,[4],inactive
same,outcome,[6],inactive
CCOC=C(C(=O)OCC)C(=O)OCC,outcome,[1],inactive
same,outcome,[2],inactive
same,outcome,[5],inactive
same,outcome,[8],inactive
same,outcome,[4],inactive
CCOC=O,outcome,[1],inactive
same,outcome,[2],inactive
same,outcome,[7],inactive
same,outcome,[8],inactive
same,outcome,[4],inactive
CCO[Si](CCC1CCC2OC2C1)(OCC)OCC (configuration not stated),outcome,[1],inactive
same,outcome,[2],inactive
same,outcome,[3],inactive
same,outcome,[5],inactive
O=CC(F)(F)C(F)(F)C(F)(F)C(F)F,outcome,[1],inactive
same,outcome,[2],inactive
same,outcome,[5],inactive
same,outcome,[8],inactive
same,outcome,[6],inactive
C[C@]12CC[C@@H]3c4ccc(O)cc4CC[C@H]3[C@@H]1CC[C@@H]2OC(=O)CCC1CCCC1,outcome,[1],inactive
same,outcome,[2],inactive
same,outcome,[8],inactive
C=CC(=O)OCCC(F)(F)C(F)(F)C(F)(F)C(F)(F)C(F)(F)C(F)(F)F,outcome,[1],inactive
same,outcome,[2],inactive
same,outcome,[3],inactive
same,outcome,[5],inactive
same,outcome,[8],inactive
same,outcome,[6],inactive
Cc1cc(C(=C2C=CC(=Nc3ccc(S(=O)(=O)O)cc3)C=C2)c2ccc(Nc3ccc(S(=O)(=O)O)cc3)cc2)cc(S(=O)(=O)O)c1N,outcome,[1],inactive
same,outcome,[2],inactive
same,outcome,[5],inactive
same,outcome,[6],inactive
CCc1cccc(CC)c1N(COC)C(=O)CS(=O)(=O)O,outcome,[1],inactive
same,outcome,[2],inactive
same,outcome,[3],inactive
same,outcome,[5],inactive
same,AC50,[8],7.05 µM (active)
same,outcome,[4],inactive
